Screening results deposited in PubChem BioAssay by several laboratories.
Gli-Sufu block: Gli-Sufu pathway antagonists, primary screen, luciferase luminescence, Sufu-KO-LIGHT cells, uHTS | 0.74% of 340,000 active | AID 588413, 2011 | Sufu-KO-LIGHT fibroblasts, Gli luciferase reporter luminescence | inhibition, % at 5 µM;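 active = inhibition above about 55%, limit read from the data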;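 also: 0% = DMSO-treated cells and 100% = wells with medium but no cells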
Beta cell apopt: inhibitors of cytokine-induced beta cell apoptosis, primary screen, luminescence. INS-1E cytokine-induced death, ATP luminescence, 48 h; percent of positive-control rescue, neutral wells zero. protection from apoptosis, % (concentration not given with the values). 0.8% of 300,000 active. AID 435005, 2010;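 active = Every replicate reaches about 75%, or at least half do and their mean reaches it too, limit read from the data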;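 also: 0% = cytokine-treated negative control wells and 100% = positive control rescue; higher means more ATP so stronger rescue from cytokine killing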
697 NFkB inh: inhibitors of PMA/ionomycin-induced NF-kB reporter, 697 cells, primary screen, B-cell NF-kB inhibitor project, cell-based, luminescence, uHTS | inhibition, % at 4 µM | AID 435022, 2010 | 697 B-cell NF-kB luciferase reporter, 16 h | 0.33% of 330,000 active; in the data active = inhibition above about 35%
Mdm2-MdmX inh: inhibitors of human Mdm2-MdmX association, primary screen, cell-based, luminescence, split luciferase, SaOS-2, uHTS | inhibition, % at 8 µM | Protein Mdm4 (Homo sapiens) + E3 ubiquitin-protein ligase Mdm2 (Homo sapiens), … | AID 485346, 2010 | SaOS-2 split-luciferase Mdm2/MdmX complementation | 3% of 330,000 active;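 active = inhibition of at least 50% at 8 µM in the primary screen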
Target sequence (O15151 whole entry, looked up): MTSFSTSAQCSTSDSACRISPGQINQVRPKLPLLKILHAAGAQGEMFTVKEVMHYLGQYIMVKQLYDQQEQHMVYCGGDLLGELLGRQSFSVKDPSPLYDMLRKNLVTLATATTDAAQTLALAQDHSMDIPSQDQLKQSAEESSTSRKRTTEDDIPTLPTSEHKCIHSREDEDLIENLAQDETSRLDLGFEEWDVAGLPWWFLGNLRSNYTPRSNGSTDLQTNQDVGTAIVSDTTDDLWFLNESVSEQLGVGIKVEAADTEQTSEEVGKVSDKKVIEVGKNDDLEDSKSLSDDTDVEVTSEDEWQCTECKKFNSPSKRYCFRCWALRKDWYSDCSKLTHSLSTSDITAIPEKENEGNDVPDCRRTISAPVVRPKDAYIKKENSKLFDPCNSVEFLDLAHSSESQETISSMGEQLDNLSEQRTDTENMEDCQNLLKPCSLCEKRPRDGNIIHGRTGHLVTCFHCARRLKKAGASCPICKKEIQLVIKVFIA
Target sequence (Q00987 whole entry, looked up): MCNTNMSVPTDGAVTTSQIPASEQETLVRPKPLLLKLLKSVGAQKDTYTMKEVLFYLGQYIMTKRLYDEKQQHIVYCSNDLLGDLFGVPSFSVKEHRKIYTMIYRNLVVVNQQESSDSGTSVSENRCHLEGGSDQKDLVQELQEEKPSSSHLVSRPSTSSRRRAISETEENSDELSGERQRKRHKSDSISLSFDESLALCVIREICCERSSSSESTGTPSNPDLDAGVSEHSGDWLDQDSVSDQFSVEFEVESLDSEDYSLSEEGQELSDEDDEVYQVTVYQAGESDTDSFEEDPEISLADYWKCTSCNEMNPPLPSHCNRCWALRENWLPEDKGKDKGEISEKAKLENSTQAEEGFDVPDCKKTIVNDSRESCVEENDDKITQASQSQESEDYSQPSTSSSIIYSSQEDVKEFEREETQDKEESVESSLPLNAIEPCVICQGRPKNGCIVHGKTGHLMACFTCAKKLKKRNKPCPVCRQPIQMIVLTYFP
Jurkat NFkB inh: inhibitors of induced NF-kB luciferase reporter, primary screen, TCR NF-kB activation inhibitor project, cell-based, luminescence, uHTS | Jurkat, PMA/ionomycin-induced NF-kB luciferase reporter | inhibition, % at 4 µM | 0.53% of 330,000 active; in the data active = inhibition above about 50%
Mdm2-MdmX conf: Mdm2-MdmX complex disruptors, retested hits, confirmation, luminescence, single concentration | shares compounds with Mdm2-MdmX inh | Mdm2-MdmX binding, luminescent assay | inhibition, % at 8 µM | 55% of 10,000 active | AID 489028, 2010; in the data active = inhibition above about 40%
Full FLuc ctr: full-length luciferase signal inhibition, confirmation, counter-screen for Mdm2/MdmX interaction inhibitor project, cell-based, single concentration, SaOS-2; shares compounds with Mdm2-MdmX inh; SaOS-2 full-length luciferase counterscreen, luminescence; inhibition, % at 8 µM; 77% of 6,200 active; AID 504607, 2011;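 active = mean inhibition at 8 µM reaching about 37%, which flags the compound as non-specific, limit read from the data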;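 also: p53-null SaOS-2 cells with luciferase driven by a doxycycline-inducible promoter; compound on cells about two nights before reading with doxycycline added after day one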
* = called active by the depositor. The list is not random: actives were taken first. Their share in the collection is about 4%.

`CCOC(=O)Cn1c(S(=O)(=O)Cc2cccc(F)c2)nc(-c2ccccc2)c1-c1ccccc1` gave Gli-Sufu block 12, Beta cell apopt 31, 697 NFkB inh -104, Mdm2-MdmX inh 81*, Jurkat NFkB inh -46, Mdm2-MdmX conf 56* and Full FLuc ctr 67*.
For C/C(=N\Nc1cc(N2CCOCC2)ncn1)c1cccc([N+](=O)[O-])c1 the results were Gli-Sufu block -29, Beta cell apopt -24, 697 NFkB inh -64, Mdm2-MdmX inh 60*, Jurkat NFkB inh 10 and Mdm2-MdmX conf 21.
Screening O=c1c2ccccc2c(C=Nc2ccccc2O)c(O)n1-c1nccs1 returned Gli-Sufu block 2, Beta cell apopt 2, 697 NFkB inh 4, Mdm2-MdmX inh -2 and Jurkat NFkB inh -3.
For CCOC(=O)N1CCN(C(=O)CC(C)S(=O)(=O)c2cc3c(cc2C)NC(=O)CO3)CC1 (centres undefined) the results were Gli-Sufu block -12, Beta cell apopt -3, 697 NFkB inh 5, Mdm2-MdmX inh 16 and Jurkat NFkB inh 3.
CCCCN(C)Cc1cc(=O)oc2ccc3ccccc3c12 was read as Gli-Sufu block -6, Beta cell apopt 8, 697 NFkB inh 7, Mdm2-MdmX inh -4 and Jurkat NFkB inh 1.
For CS(=O)(=O)N1CCC(C(=O)N2CCN(c3ccc(F)cc3)CC2)CC1 the results were Gli-Sufu block 4, Beta cell apopt -4, 697 NFkB inh 25, Mdm2-MdmX inh 7 and Jurkat NFkB inh -3.
For CCCCS(=O)(=O)/C=C\C1C2C=CC(C2)C1S(=O)(=O)CCCC (centres undefined) the results were Gli-Sufu block -1, Beta cell apopt -2, 697 NFkB inh 16, Mdm2-MdmX inh 18 and Jurkat NFkB inh 3.
CCOC(=O)NC(=O)c1cn(N(C)c2ncc(C(F)(F)F)cc2Cl)c(=O)[nH]c1=O was read as Gli-Sufu block 3, Beta cell apopt -3, 697 NFkB inh 4, Mdm2-MdmX inh -10 and Jurkat NFkB inh -8.
`O=C(CSc1ccccc1)N1CCN(c2ccc(F)cc2)CC1` gave Gli-Sufu block 46, Beta cell apopt -2, 697 NFkB inh 13, Mdm2-MdmX inh 2 and Jurkat NFkB inh 2.
`COc1ccc(-c2cc(C(F)(F)F)c(C#N)c(SCC(=O)Nc3nc(C)co3)n2)cc1` gave Gli-Sufu block 8, Beta cell apopt 6, 697 NFkB inh -10, Mdm2-MdmX inh 62*, Jurkat NFkB inh -31 and Mdm2-MdmX conf 23.
CC(C)NC(=O)c1c(CSc2ccccc2)noc1C(=O)NCc1ccccc1 was read as Gli-Sufu block 11, Beta cell apopt -1, 697 NFkB inh -17, Mdm2-MdmX inh 1 and Jurkat NFkB inh 10.
Screening COc1ccc(/C=C2/SC(=O)N(CCC(=O)Nc3ccccc3)C2=O)cc1OC returned Gli-Sufu block -13, Beta cell apopt 3, 697 NFkB inh 4, Mdm2-MdmX inh 75*, Jurkat NFkB inh -10, Mdm2-MdmX conf 26 and Full FLuc ctr 82*.
`CCCC(=O)OCCNc1cc(Sc2nc3ccccc3[nH]2)c2nonc2c1[N+](=O)[O-]` gave Gli-Sufu block -15, Beta cell apopt 4, 697 NFkB inh 25, Mdm2-MdmX inh 96*, Jurkat NFkB inh -2, Mdm2-MdmX conf 99* and Full FLuc ctr 53*.
Cc1ccc(C(=O)N(C)CC(=O)Nc2cccc(C)c2C)o1 was read as Gli-Sufu block 4, Beta cell apopt 0, 697 NFkB inh 0, Mdm2-MdmX inh 7 and Jurkat NFkB inh 0.
CCc1ccc(S(=O)(=O)/N=C2\C=C(Nc3ccc(C(=O)O)cc3)C(=O)c3ccccc32)cc1 was read as Gli-Sufu block 10, Beta cell apopt 103*, 697 NFkB inh -14, Mdm2-MdmX inh 80*, Jurkat NFkB inh -28, Mdm2-MdmX conf 52* and Full FLuc ctr 33.
Cc1ccc(-n2ncc3c(N4CCCC4)ncnc32)c(C)c1 was read as Gli-Sufu block -29, 697 NFkB inh -43, Mdm2-MdmX inh -9 and Jurkat NFkB inh -25.
For O=C(NNc1ccccc1[N+](=O)[O-])Nc1ccc(Cl)c(Cl)c1 the results were Gli-Sufu block 11, Beta cell apopt -13, 697 NFkB inh -47, Mdm2-MdmX inh 87*, Jurkat NFkB inh 33, Mdm2-MdmX conf 80* and Full FLuc ctr 41*.
For CCn1c2ccccc2c2cc(CNCc3ccc(OC)cc3OC)ccc21 the results were Gli-Sufu block 39, Beta cell apopt 9, 697 NFkB inh -5, Mdm2-MdmX inh 100*, Jurkat NFkB inh 25, Mdm2-MdmX conf 60* and Full FLuc ctr 54*.
Cc1ccc(CN2C(=O)C(C)Nc3ncnc(N4CCN(c5ccccn5)CC4)c32)cc1 (centres undefined) was read as Gli-Sufu block 19, Beta cell apopt -6, 697 NFkB inh 1, Mdm2-MdmX inh 15 and Jurkat NFkB inh -3.
`O=C(O)C[C@]1(C(=O)Nc2ccc(F)cc2)CC(/C=C/c2ccccc2)=NO1` gave Gli-Sufu block -19, Beta cell apopt -6, 697 NFkB inh 8, Mdm2-MdmX inh 13 and Jurkat NFkB inh -6.
Screening Fc1ccc(NCc2nnc(SCc3ccccc3)o2)cc1 returned Gli-Sufu block -1, Beta cell apopt -8, 697 NFkB inh 8, Mdm2-MdmX inh -13 and Jurkat NFkB inh -7.
Screening Cc1cc(OCC(=O)N2CCN(c3ccccc3)CC2)c2c(C)c(C)c(=O)oc2c1 returned Gli-Sufu block 40, Beta cell apopt 4, 697 NFkB inh -7, Mdm2-MdmX inh 64*, Jurkat NFkB inh 8, Mdm2-MdmX conf 67* and Full FLuc ctr 87*.
Screening CC1Cc2ccccc2N1c1ncnc(N)c1[N+](=O)[O-] (centres undefined) returned Gli-Sufu block -12, Beta cell apopt -40, 697 NFkB inh 12, Mdm2-MdmX inh 91*, Jurkat NFkB inh 35, Mdm2-MdmX conf 93* and Full FLuc ctr 54*.
`COc1cc(/C=C2\SC(N)=NC2=O)ccc1OCC(=O)Nc1ccc(C)cc1` gave Gli-Sufu block -15, Beta cell apopt 5, 697 NFkB inh 10, Mdm2-MdmX inh 57*, Jurkat NFkB inh 6 and Mdm2-MdmX conf -21.
For O=C(CCS(=O)(=O)c1ccccc1)Nc1nc(-c2ccccn2)cs1 the results were Gli-Sufu block -6, Beta cell apopt 10, 697 NFkB inh -36, Mdm2-MdmX inh 70*, Jurkat NFkB inh -14, Mdm2-MdmX conf 35 and Full FLuc ctr 48*.
